Active and inactive are the calls of the source. How the source made its calls: active means hit-call score of the fitted dose curve at least 0.9, where 1 is the maximum; inactive means score below 0.9.
Tests used:
[1] = APR_HepG2_CellCycleArrest_24hr: Apredica 24-hour HepG2 Assay for Cell Cycle Arrest (AID 2282905); conditions: imaging, actives raise or lower the signal;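 further: cell cycle arrest scored as ratio of 2N to 4N nuclear DNA content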
Method in brief: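 Step one: dose HepG2 with test compounds, 0.39–200 uM, 0.5% DMSO, 24 hr. Step two: fix, permeabilize, stain nuclei with Hoechst 33342. Step three: image six fields per well at 20x, quantify DNA content, fit bidirectionally relative to DMSO.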

[2] = APR_HepG2_NuclearSize_24hr: Apredica 24-hour HepG2 Assay for Nuclear Size (AID 2282907); conditions: high-content imaging, actives raise or lower the signal
Method in brief: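 After fixation and permeabilization, 24-hr-treated HepG2 cells were stained with Hoechst 33342 and imaged on an ArrayScan (20x). Doses spanned 0.39–200 uM in duplicate. Nuclear diameter changes in either direction were fitted relative to 0.5% DMSO controls.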

[3] = APR_HepG2_CellLoss_24hr: Apredica 24-hour HepG2 Assay for Cell Loss (AID 2282908); conditions: high-content imaging;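 on AC50: fit in both directions so a hit may be cell loss or gain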
Method in brief: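 Duplicate wells received compound at ten concentrations (0.39–200 uM; final DMSO 0.5% v/v). After fixation with formaldehyde, nuclei stained with Hoechst 33342 were imaged at 20x. Loss or gain of cell count was fitted relative to DMSO controls.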

[4] = APR_HepG2_MicrotubuleCSK_24hr: Apredica 24-hour HepG2 Assay for Microtubule CSK Stabilty (AID 2282909); conditions: HepG2 microtubule cytoskeleton imaging, actives raise or lower the signal
Method in brief: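 Microtubule stability is scored from tubulin immunofluorescence in fixed HepG2 cells imaged at 20x. Cells receive ten compound concentrations up to 200 uM for 24 h; taxol and DMSO serve as positive and negative controls.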

[5] = APR_HepG2_MitoticArrest_24hr: Apredica 24-hour HepG2 Assay for Mitotic Arrest (AID 2282910); conditions: high-content imaging, actives raise or lower the signal
Method in brief: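 Treatment lasted 24 hr in the human HepG2 line at 0.39–200 uM, solvent held at 0.5% DMSO. Fixed cells were stained with Hoechst 33342 and anti-phospho-histone H3, imaged at 20x, and analysed by gain- or loss-of-signal fitting against DMSO.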

[6] = APR_HepG2_MitoMembPot_24hr: Apredica 24-hour HepG2 Assay for Mitochondrial Membrane Potential (AID 2282911); conditions: imaging, actives raise or lower the signal
Method in brief: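 Mitochondrial dye uptake (MitoTracker Red CMXRos, 250 nM, 30 min pre-fixation) in HepG2 after 24 hr compound exposure, 0.39–200 uM; ArrayScan images at 20x, activity fitted in both directions relative to DMSO.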

[7] = APR_HepG2_MitoMass_24hr: Apredica 24-hour HepG2 Assay for Mitochondrial Mass (AID 2282912); conditions: high-content imaging, actives raise or lower the signal
Method in brief: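 Readout: fluorescence of MitoTracker Red CMXRos (250 nM, added 30 min pre-fixation) in fixed HepG2 cells imaged by HCS. Exposure lasted 24 hr at 0.39–200 uM; increases and decreases were both fitted relative to DMSO.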

[8] = APR_HepG2_p53Act_24hr: Apredica 24-hour HepG2 Assay for p53 Activation (AID 2282913); conditions: high-content imaging, actives raise or lower the signal;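 further: p53 protein immunofluorescence averaged per cell in HepG2 with Hoechst nuclei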
Method in brief: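 Following 24 hr dosing of HepG2 at 0.39–200 uM, the cells undergo formaldehyde fixation, Triton permeabilization and multiplexed antibody labeling that includes p53 (Cy5). Signal from the imaging is referenced to DMSO solvent controls.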

[9] = APR_HepG2_CellCycleArrest_72hr: Apredica 72-hour HepG2 Assay for Cell Cycle Arrest (AID 2282914); conditions: high-content imaging, actives raise or lower the signal
Method in brief: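 Using multiplexed high-content imaging, HepG2 nuclei stained with Hoechst 33342 (2 ug/mL) were analysed for DNA content after fixation and permeabilization. Treatment lasted 72 hr across 0.39–200 uM in duplicate with final DMSO 0.5% v/v; DMSO served as negative control.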

[10] = APR_HepG2_CellLoss_72hr: Apredica 72-hour HepG2 Assay for Cell Loss (AID 2282915); conditions: high-content imaging
Method in brief: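 HepG2 cells were exposed for 72 hr to compounds at 0.39–200 uM (ten concentrations, duplicate) in 0.5% v/v final DMSO. Nuclei were stained with Hoechst 33342 after 3.7% formaldehyde fixation, imaged at 20x, and counted; fits bidirectional versus DMSO.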

Measured: AC50

Cc1ccc(C)c(O)c1
inactive: all assays above

CNCc1ccc(NC(=O)c2c[nH]c3c2C(=O)CCC3)cc1
active: [10] 73.7 µM
inactive: all other assays above

COCCOCCOCCOC
inactive: all assays above

CCCCCCCCO
inactive: all assays above

Nc1ccc(Nc2ccccc2)cc1
active: [6] 54 µM | [9] 13.8 µM
not listed: [3] | [10]
inactive: all other assays above

COC(=O)c1ccccc1O
inactive: all assays above

O=C1CCCCCN1
not listed: [3] | [10]
inactive: all other assays above

CC(C)CCCCCCCOC(=O)CCCCC(=O)OCCCCCCCC(C)C
inactive: all assays above

O=C(O)c1cccc(Oc2ccccc2)c1
inactive: all assays above

C1N2CN3CN1CN(C2)C3
not listed: [3] | [10]
inactive: all other assays above

CCOC(=O)COc1ccc2c(c1)CC(NCC(O)c1cccc(Cl)c1)CC2 (stereo not drawn)
active: [3] 84.4 µM | [5] 28.7 µM | [7] 41.5 µM | [8] 30.6 µM | [10] 71.4 µM
inactive: [1] | [2] | [4] | [6] | [9]

O=C(O)c1cccc(N(Cc2cccnc2)c2ccc(OC(F)F)c(OC(F)F)c2)c1
inactive: [1] | [2] | [4] | [9]
active: [3] 43.6 µM | [5] 10.4 µM | [6] 0.0349 µM | [7] 13.3 µM | [8] 5.63 µM | [10] 23.5 µM

Nc1nc2ncc(CNc3ccc(C(=O)N[C@@H](CCC(=O)O)C(=O)O)cc3)nc2c(=O)[nH]1
inactive: all assays above

COC(=O)c1c(Cl)c(Cl)c(C(=O)OC)c(Cl)c1Cl
not listed: [3] | [10]
inactive: all other assays above

O=P(OC(CCl)CCl)(OC(CCl)CCl)OC(CCl)CCl
inactive: [1] | [4] | [6] | [8]
active: [2] 48 µM | [3] 55.6 µM | [5] 44.9 µM | [7] 49.4 µM | [9] 49.1 µM | [10] 47.1 µM

CC1(C)C(=O)N(Br)C(=O)N1Br
not listed: [3]
inactive: all other assays above

Cn1c(=O)cc(Oc2ccc(F)cc2F)c2cnc(NCC(C)(C)O)nc21
active: [9] 112 µM
not listed: [3] | [10]
inactive: all other assays above

C=CCCCCCCCCC(=O)O
not listed: [3] | [10]
inactive: all other assays above

NC(=O)NO
not listed: [3]
inactive: all other assays above

CC(=O)OCCC(C)C
not listed: [3]
inactive: all other assays above

CC(=O)OC[C@H]1O[C@@](COC(C)=O)(O[C@H]2O[C@H](COC(C)=O)[C@@H](OC(C)=O)[C@H](OC(C)=O)[C@H]2OC(C)=O)[C@@H](OC(C)=O)[C@@H]1OC(C)=O
not listed: [3]
inactive: all other assays above

CNS(=O)(=O)c1cc(C(=O)N2CCC(CCN3C4CCC3CC(n3c(C)nc5ccccc53)C4)(c3cccc(F)c3)CC2)c(Cl)cc1F (stereo not drawn)
active: [4] 52 µM | [5] 40.9 µM | [7] 62.7 µM | [8] 72.7 µM | [9] 78.9 µM | [10] 24 µM
inactive: [1] | [2] | [6]

CC(C)=CCC/C(C)=C\CO
not listed: [3]
inactive: all other assays above

Clc1nc(Cl)c(Cl)c(Cl)c1Cl
inactive: [2] | [4] | [6]
active: [1] 40 µM | [5] 77.3 µM | [7] 102 µM | [8] 38.6 µM | [9] 20 µM

CCOC(=O)CC(CC(=O)OCC)(OC(C)=O)C(=O)OCC
active: [9] 82.1 µM | [10] 45.8 µM
not listed: [3]
inactive: all other assays above

CCOC(=O)c1ccc(C2CCC(NC[C@H](O)COc3ccc(O)c(NS(C)(=O)=O)c3)CC2)cc1 (stereo partly drawn)
active: [4] 90.2 µM | [5] 27.5 µM | [6] 86.9 µM | [7] 28.1 µM | [8] 26.2 µM
inactive: [1] | [2] | [9]

CCn1nc(Cc2ccccc2)cc1C1CCN(C[C@H]2C[C@H](N(C)[C@@H](C(=O)O)C(C)C)C[C@@H]2c2cccc(F)c2)CC1
active: [1] 46.3 µM | [10] 90.9 µM
not listed: [3]
inactive: all other assays above

CC(C)c1cccc(C(C)C)c1N1C(=O)c2ccc(O)cc2C1=O
active: [1] 6.15 µM | [5] 4.05 µM | [6] 32.7 µM | [7] 164 µM | [8] 46.7 µM | [9] 7.16 µM | [10] 57.7 µM
inactive: [2] | [4]

CCCCCCCCCCCCCCCO
active: [1] 107 µM | [9] 110 µM | [10] 93.8 µM
not listed: [3]
inactive: all other assays above

COc1ccc2sc(C(=O)Nc3nnn[nH]3)c(OC(C)C)c2c1
not listed: [3] | [10]
inactive: all other assays above

COC(=O)CC(=O)OC
not listed: [3] | [10]
inactive: all other assays above

Fc1ccccc1[C@@H](F)COC1CCC(Nc2ncnc3[nH]ncc23)CC1 (stereo partly drawn)
active: [1] 62.3 µM | [4] 78.4 µM | [9] 50.1 µM | [10] 59 µM
not listed: [3]
inactive: all other assays above

CC[C@H]1CC[C@H](NCc2cc3c(cc2OC)[C@H]2C[C@H]2C(=O)N3C)[C@H](c2ccccc2)N1
active: [10] 72.5 µM
not listed: [3]
inactive: all other assays above

CC/C(=C\C(=N/O)C(N)=O)C(C)[N+](=O)[O-] (stereo not drawn)
not listed: [3] | [10]
inactive: all other assays above

Cc1ccc(O)cc1
not listed: [3]
inactive: all other assays above

CCOCCOCCOCCO
not listed: [3]
inactive: all other assays above

CCOc1cccc(-n2cc(C(=O)N3CCN(c4cc(C(=O)O)c5ccccc5c4)CC3)nc2-c2ccc(C)cc2)c1
inactive: [2] | [6]
active: [1] 97.5 µM | [4] 101 µM | [5] 97.5 µM | [7] 104 µM | [8] 99.3 µM | [9] 96 µM | [10] 81.9 µM

CCCC(=O)OCC
not listed: [3]
inactive: all other assays above

COCCOc1cc2cc(C(=O)NC3CCN(C(C)C)CC3)n(CC(=O)Nc3ccc(Cl)cn3)c2cn1
active: [5] 89.4 µM | [7] 93.1 µM
not listed: [3] | [10]
inactive: all other assays above

C=CC(=C)CCC=C(C)C
not listed: [3]
inactive: all other assays above

O=C1CCC(N2C(=O)c3ccccc3C2=O)C(=O)N1 (stereo not drawn)
not listed: [3] | [10]
inactive: all other assays above

CCCN(C1CCN(C(=O)C2CCNCC2)CC1)[C@@H]1CCc2ccc(OC)cc2C1
active: [5] 67.5 µM | [7] 100 µM | [10] 95 µM
not listed: [3]
inactive: all other assays above

CC(C)CC(C)(O)C#CC(C)(O)CC(C)C (stereo not drawn)
not listed: [3]
inactive: all other assays above

O=c1[nH]c2ccc(S(=O)CCN3CCC(Cc4ccc(F)cc4)CC3)cc2o1 (stereo not drawn)
active: [9] 99.9 µM | [10] 76.1 µM
not listed: [3]
inactive: all other assays above

C[C@](N)(Cc1ccc(O)c(O)c1)C(=O)O
not listed: [3]
inactive: all other assays above

Reference: PubChem BioAssay (EPA / NIEHS)
